Data from PubChem BioAssay AID1159580 (chemical genetic matrix, 2015).
In all, about 5,500 compounds went through this assay and about 2,000 (36%) were called active. Another 18% or so got no clear call; they are omitted. Rule as the data show it: active = normalized growth mostly below about 0.91 (no sharp cut-off); inconclusive = no clear call, values can overlap the other calls; inactive = mostly above about 0.92. Some of the results follow.

Assay: chemical genetic growth profiling, strain panel (AID 1159580);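 also: tested at 20 µM; growth read once vehicle control cultures reached saturation at 30 °C; 1 = growth at the plate median or of vehicle wells; lower values mean less growth of the strain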
Conditions: S. cerevisiae deletion strains, growth OD

Measured: normalized growth

COc1c2c(c(CC=C(C)C)c3oc(=O)c(-c4ccc(O)cc4)c(O)c13)OC(C)(C)C=C2
inactive: locus YAL021C, strain ccr4, active compounds read low 0.989 | locus YBR021W, strain FUR4, active compounds read low 0.849 | locus YBR171W, strain sec66, active compounds read low 0.989 | locus YBR229C, strain ROT2, active compounds read low 0.997 | locus YBR279W, strain paf1, active compounds read low 0.972 | locus YCL016C, strain dcc1, active compounds read low 0.938 | locus YCR088W, strain abp1, active compounds read low 0.944 | locus YDL005C, strain med2, active compounds read low 0.925 | locus YDL035C, strain GPR1, active compounds read low 0.861 | locus YDL040C, strain nat1, active compounds read low 0.992 | locus YDL185W, strain tfp1, active compounds read low 1.02 | locus YDR001C, strain nth1, active compounds read low 0.989 | locus YDR069C, strain doa4, active compounds read low 1.01 | locus YDR150W, strain NUM1, active compounds read low 1.01 | locus YDR334W, strain swr1, active compounds read low 0.99 | locus YEL037C, strain rad23, active compounds read low 0.992 | locus YER016W, strain bim1, active compounds read low 0.969 | locus YER110C, active compounds read low 0.938 | locus YFR010W, strain ubp6, active compounds read low 0.977 | locus YGL078C, strain dbp3, active compounds read low 0.98 | locus YGL167C, strain pmr1, active compounds read low 0.976 | locus YGL240W, strain doc1, active compounds read low 0.903 | locus YGR135W, strain pre9, active compounds read low 0.907 | locus YHR013C, strain ard1, active compounds read low 1.03 | locus YHR027C, strain rpn1, active compounds read low 0.942 | locus YIL073C, strain SPO22, active compounds read low 0.963 | locus YJL092W, strain hpr5, active compounds read low 0.932 | locus YJL115W, strain asf1, active compounds read low 1.02 | locus YJL134W, strain LCB3, active compounds read low 0.977 | locus YJL154C, strain vps35, active compounds read low 0.982
active: locus YAL013W, strain DEP1, active compounds read low 0.307 | locus YAL026C, strain drs2, active compounds read low 0.87 | locus YAL030W, strain snc1, active compounds read low 0.916 | locus YBL061C, strain skt5, active compounds read low 0.846 | locus YBR009C, strain hhf1, active compounds read low 0.656 | locus YBR023C, strain chs3, active compounds read low 0.854 | locus YBR231C, strain swc5, active compounds read low 0.857 | locus YCL011C, strain gbp2, active compounds read low 0.759 | locus YCL029C, strain bik1, active compounds read low 0.677 | locus YCL061C, strain MRC1, active compounds read low 0.816 | locus YCL069W, strain vba3, active compounds read low 0.812 | locus YDL074C, strain BRE1, active compounds read low 0.325 | locus YDL101C, strain DUN1, active compounds read low 0.862 | locus YDL192W, strain arf1, active compounds read low 0.414 | locus YDR101C, strain arx1, active compounds read low 0.775 | locus YDR137W, strain rgp1, active compounds read low 0.819 | locus YDR159W, strain sac3, active compounds read low 0.383 | locus YDR162C, strain NBP2, active compounds read low 0.642 | locus YDR195W, strain ref2 0.459 | locus YDR297W, strain sur2, active compounds read low 0.847 | locus YDR318W, strain mcm21, active compounds read low 0.681 | locus YDR335W, strain msn5, active compounds read low 0.851 | locus YDR388W, active compounds read low 0.912 | locus YDR392W, strain spt3, active compounds read low 0.103 | locus YDR502C, strain sam2, active compounds read low 0.768 | locus YEL003W, strain gim4, active compounds read low 0.766 | locus YEL061C, strain CIN8 (second series), active compounds read low 0.765 | locus YER015W, strain faa2, active compounds read low 0.845 | locus YER111C, strain swi4, active compounds read low 0.518 | locus YER155C, strain BEM2 (second series), active compounds read low 0.536 | locus YER155C, strain BEM2, active compounds read low 0.277 | locus YER167W, strain BCK2, active compounds read low 0.806 | locus YGL086W, strain mad1, active compounds read low 0.683 | locus YGL173C, strain kem1, active compounds read low 0.9 | locus YGL227W, strain vid30, active compounds read low 0.765 | locus YGL248W, strain PDE1, active compounds read low 0.763 | locus YGL253W, strain hxk2, active compounds read low 0.838 | locus YGR078C, strain PAC10, active compounds read low 0.633 | locus YGR229C, strain SMI1, active compounds read low 0.409 | locus YGR252W, strain gcn5, active compounds read low 0.696 | locus YHR079C, strain IRE1 (second series), active compounds read low 0.868 | locus YHR094C, strain hxt1, active compounds read low 0.832 | locus YHR129C, strain ARP1, active compounds read low 0.61 | locus YHR142W, strain chs7, active compounds read low 0.512 | locus YHR200W, strain rpn10, active compounds read low 0.889 | locus YIL066C, strain RNR3, active compounds read low 0.708 | locus YIL125W, strain kgd1, active compounds read low 0.911 | locus YIR030C, strain dcg1, active compounds read low 0.773 | locus YJL095W, strain BCK1 (second series), active compounds read low 0.799 | locus YJL095W, strain BCK1, active compounds read low 0.352 | locus YJL129C, strain trk1, active compounds read low 0.648 | locus YJL164C, strain tpk1, active compounds read low 0.747 | locus YJL166W, strain qcr8, active compounds read low 0.679
